Only some compounds are listed: those with a hit (about 1.3% of all), similar ones and a draw of the others.
AmpC detergent – qHTS Inhibitors of AmpC Beta-Lactamase (assay with detergent); P00811; AmpC hydrolysis of nitrocefin, absorbance 480 nm, 0.01% Triton; Potency, µM (doses to about 114 µM), for inactives: at the highest dose activity change, negative = inhibition, hits mostly inhibitors; actives 0.041% (n = 370,000); AID 485294, 2010;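 note: potency is the fitted concentration of half-maximal effect; 0% = no-compound wells and -100% = no-enzyme wells; nearly all actives have a fitted effect of over 25% in size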
Target sequence (P00811 whole entry, looked up): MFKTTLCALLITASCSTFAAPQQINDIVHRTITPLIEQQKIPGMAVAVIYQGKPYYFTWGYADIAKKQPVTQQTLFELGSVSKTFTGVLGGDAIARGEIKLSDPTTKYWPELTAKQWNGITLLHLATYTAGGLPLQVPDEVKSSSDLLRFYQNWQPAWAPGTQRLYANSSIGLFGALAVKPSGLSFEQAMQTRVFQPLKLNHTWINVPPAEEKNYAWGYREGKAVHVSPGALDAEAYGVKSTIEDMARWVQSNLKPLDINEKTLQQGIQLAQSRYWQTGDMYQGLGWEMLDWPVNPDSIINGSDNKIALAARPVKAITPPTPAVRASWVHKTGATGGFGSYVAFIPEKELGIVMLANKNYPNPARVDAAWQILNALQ
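AmpC (5.3 nM in the dispensed reagent) in 20 mM phosphate pH 7.0 with 0.01% (detergent screen) or 0.0001% Triton X-100 was preincubated with compounds for 15 min at room temperature. Nitrocefin was then added from an 800 uM solution, and hydrolysis was followed at 480 nm.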
AmpC no deterg – qHTS Inhibitors of AmpC Beta-Lactamase (assay without detergent). P00811. AmpC nitrocefin hydrolysis, absorbance 480 nm, 0.0001% Triton. Potency, µM (titrated, usually from 57.1 µM), inactives show at the top dose activity change, negative = inhibition, hits mostly inhibitors. actives 0.52% (n = 330,000);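 note: potency is the fitted concentration of half-maximal effect; plate controls were no compound for no effect and no enzyme for full effect; nearly all actives have a fitted effect of over 20% in size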
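AmpC (5.3 nM in the dispensed reagent) in 20 mM phosphate pH 7.0 with 0.01% (detergent screen) or 0.0001% Triton X-100 was preincubated with compounds for 15 min at room temperature. Nitrocefin was then added from an 800 uM solution, and hydrolysis was followed at 480 nm.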
VACV mCherry inh – qHTS for Stage-Specific Inhibitors of Vaccinia Orthopoxvirus: mCherry Reporter Primary qHTS; Vaccinia virus mCherry reporter infection, fluorescence; Potency, µM (top dose mostly 36.5 µM), for the others: top-dose activity change, negative = inhibition, usual class: inhibitors; actives 0.63% (n = 310,000); AID 720579, 2013; calls by dose curve; tested in A549 cells; note: potency is the fitted concentration of half-maximal effect; % is set by controls: 0 for no effect and ±100 for the full control effect; nearly all actives have a fitted effect of over 35% in size
VACV Venus inh – qHTS for Stage-Specific Inhibitors of Vaccinia Orthopoxvirus: Venus Reporter Primary qHTS; Potency, µM (highest dose often 36.5 µM), for the others: at the highest dose activity change, negative = inhibition, usual class: inhibitors; actives 0.46% (n = 330,000); Vaccinia virus Venus reporter expression, fluorescence; calls by dose curve; tested in A549 cells; note: potency is the fitted concentration of half-maximal effect; % is set by controls: 0 for no effect and ±100 for the full control effect; nearly all actives have a fitted effect of over 30% in size
SARS PLpro yeast-1 – qHTS of Yeast-based Assay for SARS-CoV PLP. Potency, µM (doses to about 32.9 µM), inactives show top-dose activity, positive = growth rescue, usual class: activators. actives 0.19% (n = 330,000). S. cerevisiae expressing SARS-CoV PLpro, growth rescue; calls by dose curve; note: potency is the fitted concentration of half-maximal effect; 0% is about no effect; nearly all actives have a fitted effect of over 55% in size
SARS PLpro yeast-2 – qHTS of Yeast-based Assay for SARS-CoV PLP: Hit Validation; shares compounds with SARS PLpro yeast-1; calls only; actives 19% (n = 1,000); yeast expressing SARS-CoV PLpro, growth phenotype rescue; AID 652038, 2013; call rule not given here
* hit, by the source's call; i = inactive; ? = inconclusive; · = no result given; + = active, no number; [ ] = remark or other dose. Unless noted, calls come from the whole dose curve; as a rule, active = well fitted curve in the direction sought with a large enough effect; inconclusive = small, poorly fitted or top-dose-only effect, or another doubt; inactive = no such curve, though single readings can be large; an effect the other way counts as inactive or inconclusive.

SMILES	AmpC detergent	AmpC no deterg	VACV mCherry inh	VACV Venus inh	SARS PLpro yeast-1	SARS PLpro yeast-2
O=C(/C=C/c1ccccn1)NCC1Cc2cccc(-c3ncccn3)c2O1 (configuration not stated)	·	·	0%	-16%	·	·
C#CC[N+](C)(C)CCCCCCCCCC	-5%	14%	16µM*	14µM*	3.2µM*	i
Cc1cccc(C2NC(c3cccc(C)c3)C([N+](=O)[O-])C(C)(C)C2[N+](=O)[O-])c1 (configuration not stated)	-2%	-22%	-8%	-8%	?	i
Cc1ccc(NC(=O)C2CCCN(c3nnc(C)c4c(C)n(-c5ccccc5)nc34)C2)cc1Cl (configuration not stated)	-2%	·	?	11µM*	·	·
O=C(Nc1ccc(F)cc1F)c1cccc2c1C(=O)N(C1CCCCC1)C2	0%	·	-18%	-8%	·	·
COc1ccc(/C=C/C(=O)NCc2cn(C)nc2C)cc1COc1ccc(Br)cc1	-10%	152%	·	·	?	i
Fc1ccccc1OCCCCCCN1CCCC1	4%	52%	·	·	-2%	·
Cc1cc(C(=O)N/N=C/c2ccc3c(c2)OCO3)c(C)n1-c1ccc(F)cc1	3%	-44%	-1%	-4%	-2%	·
CC(=O)CSc1nnc(-c2ccncc2)n1C	?	-5%	·	·	?	i
O=C(NCc1cccnc1)Nc1cccc(C(F)(F)F)c1	?	-15%	-14%	-10%	9%	·
CCn1c(O)c(/C=N/NC(=O)c2ccncc2)c(=O)[nH]c1=S	?	-31%	i	17%	1%	·
COc1cc2c(cc1OC)CN(Cc1cc(=O)oc3cc(C)c(C)cc13)CC2	-6%	-41%	i	2%	-5%	·
CC(C)Cn1c([N+](=O)[O-])nc2c1c(=O)[nH]c(=O)n2C	-1%	2%	?	?	12%	·
Cc1ccc(C)c(/C=C/C(=O)c2ccccc(=O)c2O)c1	-1%	-32%	14µM*	?	3.5µM*	i
O=c1[nH]nc(-c2ccc(NCCO)c([N+](=O)[O-])c2)c2ccccc12	-13%	-12%	i	-12%	-1%	·
NC(=S)N/N=C\c1c2ccccc2cc2ccccc12	-4%	-42%	?	?	14µM*	i
CC(Oc1ccccc1)C(=O)NCC1Cc2cc(F)cc(-c3ccccn3)c2O1 (configuration not stated)	·	·	2%	-3%	·	·
CNC(=O)C[C@H]1C(=O)N(CCc2ccccc2)C[C@@H]1Cc1ccccc1	·	·	i	-6%	·	·
COc1cc(/C=N/NC(N)=S)ccc1OCc1ccc(C)cc1	-6%	-52%	11µM*	?	?	+
COc1ccc(OCC(=O)Sc2ccc(C)cc2)cc1	-5%	-33%	·	-21%	2.8µM*	i
C/C(=N\NC(N)=S)C1(C)CCCCC1	?	-7%	?	?	18µM*	+
COc1ccc(N(CC(=O)Nc2ccc3c(c2)OCO3)S(=O)(=O)c2ccccc2)cc1	4%	-24%	i	-4%	-1%	·
CCN1C(=O)[C@H]2[C@H]3CN=C(SCC(=O)c4ccccc4)N3[C@@](C)(C(=O)OC)[C@H]2C1=O	·	-15%	-20%	-7%	·	i
COc1ccc(/C=N/NC(=O)c2nc(-c3ccccc3)n(-c3ccccc3)n2)c(O)c1	?	-35%	3.2µM*	?	2.8µM*	+
C[N+](C)(C)c1ccc(/C=C/c2ccnc3ccccc23)cc1	·	·	233%	97%	·	·
SMILES	AmpC detergent	AmpC no deterg	VACV mCherry inh	VACV Venus inh	SARS PLpro yeast-1	SARS PLpro yeast-2
O=c1cc(-c2ccccc2)oc2cc(O)c(O)cc12	·	·	i	-7%	·	·
CCNC(=S)NNC(=O)c1ccccn1	?	-16%	?	?	?	i
CN(C)Cc1cc(OCc2ccccc2)cc(CN(C)C)c1O	·	·	-13%	-10%	·	·
COC(=O)C1CCCCN1Cc1nc(N(C)C)c2ccccc2n1 (configuration not stated)	·	·	-8%	-11%	·	·
c1ccc2c(CCNCc3ccc4c(c3)OCO4)c[nH]c2c1	-1%	-1%	·	·	?	i
Oc1c(C(Nc2cccc(C(F)(F)F)c2)c2cccnc2)ccc2cccnc12 (configuration not stated)	-3%	-18%	-22%	-24%	?	i
COC(=O)Nc1ccccc1C(=O)N1CCC(O)(c2ccc(Cl)cc2)CC1	?	-1%	-2%	-9%	?	i
C/C(=N\NC(=O)CCCNc1ccc(C)cc1)c1ccccn1	?	-36%	11µM*	?	?	+
CNC(=O)Oc1cccc(-c2cn3cc(OC(=O)NC)ccc3n2)c1	-12%	-28%	-21%	-10%	11µM*	+
C(=N\n1c2ccccc2c2ccccc21)/c1ccccc1	-2%	-19%	i	-7%	-1%	·
CC(=O)Nc1cc([N+](=O)[O-])ccc1N1CCOCC1	-2%	0%	i	1%	-2%	·
O=C(Nc1ccc(Cc2ccncc2)cc1)c1ccc([N+](=O)[O-])o1	3%	-13%	10µM*	?	-22%	·
CCc1cc2c(=O)[nH]c(N3CCCC3)nc2s1	-16%	-17%	-10%	-13%	9%	·
c1ccc(CNc2nc(-c3cccnc3)nc3ccccc23)cc1	-2%	-31%	·	·	-5%	·
O=C(Nc1nnc(Cc2ccccc2)s1)Nc1ccccc1F	6%	-13%	·	·	?	+
Cc1ccc(N(CC(=O)N/N=C/c2cccs2)S(C)(=O)=O)cc1	4%	-24%	i	-9%	19%	·
O=C(/C=C/c1ccc(F)cc1)NCC1Cc2cccc(-c3ncccn3)c2O1 (configuration not stated)	·	·	-18%	-8%	·	·
CN(C)CCNC(=S)Nc1cccc(Cl)c1	-7%	-14%	·	·	?	i

Compound activity: PubChem, National Center for Advancing Translational Sciences (NCATS)
